This is a sample that favours compounds with a hit; in the whole collection about 2.4% have one here.
PLC-gamma1 inh = blocks human PLC-gamma1 enzyme activity; AID 720700; P19174; inhibition, % at 12.2 µM; actives 0.84% (n = 370,000); purified PLC-gamma1, fluorogenic substrate, fluorescence; in the data active means inhibition above about 9.5%
UHRF1 MBD2 ctr = UHRF1 methyl-DNA binding inhibition; Q96T88; UHRF1 binding to methylated oligo, TR-FRET; inhibition, % at 4.4 µM; actives 0.75% (n = 370,000); in the data active means inhibition above about 21%;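 further: UHRF1 SRA domain binding a hemimethylated CpG hairpin DNA probe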
MBD2 inh = MBD2-methylated oligo binding inhibition. Q9UBB5. TR-FRET, MBD2 binding to methylated oligonucleotide. inhibition, % at 4.4 µM. actives 0.31% (n = 370,000). AID 686964; in the data active means inhibition above about 13%
Target sequence (Q9UBB5 whole entry, looked up): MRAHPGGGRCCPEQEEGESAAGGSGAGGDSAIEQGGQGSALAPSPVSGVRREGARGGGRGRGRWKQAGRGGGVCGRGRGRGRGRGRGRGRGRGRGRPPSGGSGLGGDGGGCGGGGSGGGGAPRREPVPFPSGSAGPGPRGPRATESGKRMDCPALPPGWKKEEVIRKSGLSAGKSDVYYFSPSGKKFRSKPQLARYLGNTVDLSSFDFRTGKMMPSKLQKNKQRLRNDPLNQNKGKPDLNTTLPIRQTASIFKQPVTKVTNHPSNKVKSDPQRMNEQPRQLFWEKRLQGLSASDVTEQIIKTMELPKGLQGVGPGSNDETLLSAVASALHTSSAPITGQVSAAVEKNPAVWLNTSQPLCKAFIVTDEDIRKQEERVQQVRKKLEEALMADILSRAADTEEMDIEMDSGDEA
LEDGF integ inh = blocks HIV-1 LEDGF/p75-dependent DNA integration | inhibition, % at 3.7 µM | TR-FRET IN-LEDGF/p75 DNA integration, Eu/Cy5 | actives 0.64% (n = 370,000);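 active means inhibition above the screen-wide mean plus 3 SD, cut at about 13% in these data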;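 further: signal is the Cy5 over europium emission ratio at 671 and 618 nm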
PLC-beta3 inh = blocks human PLC-beta3 enzyme activity. inhibition, % at 12.2 µM. Purified PLC-beta3, fluorogenic substrate, fluorescence. actives 0.18% (n = 370,000). AID 720704. Q01970; in the data active means inhibition above about 11%
IN multimer act = counter-screen for LEDGF/p75 integration inhibitors: HIV-1 integrase multimerization activators. shares compounds with LEDGF integ inh. activation, % at 7.7 µM. actives 17% (n = 2,000). TR-FRET HIV-1 integrase multimerization, biochemical; in the data active means activation above about 8.9%
TR-FRET interf = counter-screen for LEDGF/p75 integration inhibitors: TR-FRET optical interference; AID 1053135; inhibition, % at 7.7 µM; shares compounds with LEDGF integ inh; 2,000 tested, under 10 active; TR-FRET optical interference counterscreen, HIV-1 IN multimerization;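 active means inhibition above the mean over all tested compounds plus 3 SD, which no compound reached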
LEDGF integ conf = confirmation of HIV-1 LEDGF/p75-dependent integration inhibitors; shares compounds with LEDGF integ inh; TR-FRET LEDGF/p75-dependent HIV-1 integration, biochemical; inhibition, % at 3.7 µM; actives 36% (n = 2,000); AID 1053136; in the data active means inhibition above about 14%
Large screens that a line does not name were inactive (follow-up assays come after a bar, where shown).

CCCN(CCC)C(=S)NC(=O)c1ccc(Cl)cc1Cl	PLC-gamma1 inh 12.9, LEDGF integ inh 16.4 | IN multimer act inactive | TR-FRET interf inactive | LEDGF integ conf inactive
NC(=O)C1CCCN(CC(O)COCc2ccc(Cl)cc2)C1 (stereo not drawn)	LEDGF integ inh 78.4 | IN multimer act inactive | TR-FRET interf inactive | LEDGF integ conf inactive
Cc1ccc(S(=O)(=O)N(C)c2ccccc2C(=O)Nc2c(F)cccc2F)cc1	LEDGF integ inh 36.3 | IN multimer act inactive | TR-FRET interf inactive | LEDGF integ conf inactive
Cc1ccc(C(=O)NNC(=O)C2CCN(c3nccc(C)n3)CC2)cc1	LEDGF integ inh 18.4 | IN multimer act inactive | TR-FRET interf inactive | LEDGF integ conf inactive
Cc1ccccc1NC(=O)c1sc2nc3c(c(-c4ccco4)c2c1N)CCC3	LEDGF integ inh 46.1 | IN multimer act inactive | TR-FRET interf inactive | LEDGF integ conf inactive
Clc1ccc(-c2ccc(C=Nc3ccc(N4CCOCC4)cc3)o2)cc1	LEDGF integ inh 17.8 | IN multimer act inactive | TR-FRET interf inactive | LEDGF integ conf inactive
Oc1ccc(/C=N/NC(=S)Nc2cccnc2)cc1O	LEDGF integ inh 21 | IN multimer act 18 | TR-FRET interf inactive | LEDGF integ conf 34
COc1cccc(C(=O)NCC2CCCN(C(=O)Cc3cccc(C)c3)C2)c1OC (stereo not drawn)	none
O=C(Cc1ccccc1)N1CCN(C(=O)c2ccco2)CC1	none
CC(=O)N1CCN(c2ccc(NCc3ccc(C)s3)cc2)CC1	LEDGF integ inh 14.8 | IN multimer act inactive | TR-FRET interf inactive | LEDGF integ conf inactive
CCN(Cc1ccccc1)c1cc2c(c3c1ccn3C)C1CCC2O1 (stereo not drawn)	LEDGF integ inh 13.4 | IN multimer act inactive | TR-FRET interf inactive | LEDGF integ conf inactive
COc1ccc(S[C@]2(C(=O)N3CCOCC3)CC(=O)N(c3ccc(Cl)cc3)[C@@H]2c2ccc(OC)cc2)cc1	none
COc1cc(-n2c(C)nc3cc(C(=O)N4CCCN(C(C)=O)CC4)ccc32)cc(OC)c1OC	none
CNc1ccc(Br)cc(C(=O)/C=C/c2cccc(OC)c2OC)c1=O	LEDGF integ inh 16 | IN multimer act inactive | TR-FRET interf inactive | LEDGF integ conf 27
C[C@H]1COc2cc(Br)ccc2S(=O)(=O)N1Cc1cn(Cc2ccc(C(F)(F)F)cc2)nn1	none
C[n+]1c(-c2ccccc2)cc2c(=Cc3ccc([N+](=O)[O-])cc3)c3ccccc3n21	LEDGF integ inh 24.7 | IN multimer act inactive | TR-FRET interf inactive | LEDGF integ conf 48.5
CC(=O)N[C@@H]1C[C@@H]2O[C@H](CO)CC[C@@H]2O[C@@H]1CCc1ccc(C#CC2(O)CCCC2)cc1	none
COc1ccc(C)cc1NC(=O)CNC(c1ccccc1)c1ccc(C)cc1 (stereo not drawn)	none
O=C1C2CC=CCC2C(=O)N1c1ccc(NCCc2cccc(F)c2)c([N+](=O)[O-])c1 (stereo not drawn)	LEDGF integ inh 14.5 | IN multimer act inactive | TR-FRET interf inactive | LEDGF integ conf inactive
O=C(Cn1cc(C(=O)c2ccco2)c2ccccc21)NCc1ccco1	none
CC(=O)N1CCN(c2ccc(NCc3ccc(-c4ccc(Br)cc4)o3)cc2)CC1	LEDGF integ inh 19.5 | IN multimer act inactive | TR-FRET interf inactive | LEDGF integ conf inactive
COc1ccc(CNc2ccc(N3CCN(C(C)=O)CC3)cc2)cc1OC	LEDGF integ inh 15.5 | IN multimer act inactive | TR-FRET interf inactive | LEDGF integ conf inactive
Cc1nccc2oc(=O)c(NC(=O)c3ccc(Cl)cc3)cc12	none
CC(C)NC(=O)N(C)C[C@@H]1Oc2ccc(NC(=O)Nc3ccc(C(F)(F)F)cc3)cc2CC(=O)N([C@H](C)CO)C[C@@H]1C	LEDGF integ inh 14 | IN multimer act inactive | TR-FRET interf inactive | LEDGF integ conf inactive
CSC[C@H]1CN(c2ccc(Br)cc2)C(=O)[C@@H]1CC(=O)Nc1ccccc1	none
COC(=O)[C@]12C[C@H](CC(=O)N3CCCC3)C(=O)N(Cc3ccc4c(c3)OCO4)C1=C[C@H](C(C)C)O[C@@H]2C1CC1	none
COC1=C[C@H](C(=O)NCCOC(C)=O)[C@H](C)[C@@H](c2ccccc2)CC1=O	none
Oc1cccc(/C=N/N=C/c2cccc(O)c2O)c1O	LEDGF integ inh 27 | IN multimer act inactive | TR-FRET interf inactive | LEDGF integ conf 73
O=C(CN1CCC(NC(=O)NC2CCCC2)CC1)Nc1ccc2c(c1)OCCO2	none
CCCn1c2ccccc2c2nnc(SCCN3CCOCC3)nc21	LEDGF integ inh 20 | IN multimer act inactive | TR-FRET interf inactive | LEDGF integ conf inactive
CN(C(=O)COC(=O)c1cncc(Br)c1)C1CCCCC1	LEDGF integ inh 16 | IN multimer act inactive | TR-FRET interf inactive | LEDGF integ conf inactive
Cc1ccc(-n2c(C)cc(/C=N/NC(=O)CC3(C)OCCO3)c2C)c(C)c1	none
Nn1cnnc1N/N=C/c1ccccc1C(F)(F)F	LEDGF integ inh 47.2 | IN multimer act inactive | TR-FRET interf inactive | LEDGF integ conf inactive
C=CCn1c(CNS(=O)(=O)c2ccc(Cl)cc2)n[nH]c1=S	none
CCc1cccc(NC(=O)CCCN2C(=O)NC(C)(C)C2=O)c1	none
Cc1ccc(-c2nc(NCc3ccc(F)cc3)n(S(C)(=O)=O)n2)cc1	LEDGF integ inh 14 | IN multimer act inactive | TR-FRET interf inactive | LEDGF integ conf inactive
COC(=O)c1sc(N)c(C(=O)OC)c1COC(=O)[C@@H](NS(=O)(=O)c1cccc(Cl)c1)C(C)C	LEDGF integ inh 21.3 | IN multimer act inactive | TR-FRET interf inactive | LEDGF integ conf inactive
CN(C)c1ccc(N=Cc2cccn2C)cc1	LEDGF integ inh 22.5 | IN multimer act inactive | TR-FRET interf inactive | LEDGF integ conf inactive
COC(=O)[C@]12C[C@H](CC(=O)N3CCOCC3)C(=O)N(CCc3ccc(OC)c(OC)c3)C1=C[C@H](C1CCCC1)O[C@@H]2C	none
Cc1ccc(S(=O)(=O)N2CCOCC2)cc1C(=O)OCC(=O)NC1CC1	none
COc1ccc(N)c2c1C(=O)c1ccccc1C2=O	none
CC(=O)N1CCN(c2ccc(NCc3cccs3)cc2)CC1	LEDGF integ inh 21.6 | IN multimer act inactive | TR-FRET interf inactive | LEDGF integ conf inactive
C=CCOC(=O)N[C@H](c1ccc(-c2ccccc2)cc1)[C@H](C)/C=C/CC(=O)OC	none
O=C1OC(Nc2cc(Br)cc3cccnc23)c2ccccc21 (stereo not drawn)	PLC-gamma1 inh 10.8, LEDGF integ inh 53.5 | IN multimer act inactive | TR-FRET interf inactive | LEDGF integ conf 73.8
CCC(C)(C)NC(=O)C(c1ccc(OC)cc1)N(CC1CCCO1)C(=O)CCC(=O)Nc1cc(C)on1 (stereo not drawn)	none
COc1ccc(C(c2ccc(OC)cc2)N2CCN(C(=O)c3noc(C)c3[N+](=O)[O-])CC2)cc1	none
Cc1c(NC(=O)c2cccc(NC(=O)Cc3ccc(F)cc3)c2)c(=O)n(-c2ccccc2)n1C	LEDGF integ inh 19 | IN multimer act inactive | TR-FRET interf inactive | LEDGF integ conf inactive
